Assay results taken from the supplement of paper PMC6555819.

Columns and labels:
Experiment in all cases: PBM binding z-score (relative to random genomic background probes); higher = stronger binding; sequences stand for … in GC…GCGATTGACAGCGTAGAATGAAGG
[1] = test system: FXR:RXRa (NR concentration 270 nM, RXRa partner concentration 90 nM)
Method in brief: (§1)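 Ligand-free nuclear receptor dimers were applied to custom Agilent 4×180K protein-binding microarrays whose double-stranded probes carried direct-repeat seeds, single-nucleotide variants, half-site ablations and random human genomic background sequences in 34-nt variable regions. Incubation lasted 1 h. Binding z-scores were computed against the random background probes from regression-normalized fluorescence.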

[2] = test system: LXRa:RXRa (NR concentration 270 nM, RXRa partner concentration 90 nM)
Method in brief: as §1

[3] = test system: LXRa homodimer (NR concentration 270 nM)
Method in brief: as §1

[4] = test system: LXRb:RXRa (NR concentration 270 nM, RXRa partner concentration 90 nM)
Method in brief: as §1

[5] = test system: LXRb homodimer (NR concentration 270 nM)
Method in brief: as §1

[6] = test system: PPARa:RXRa (NR concentration 270 nM, RXRa partner concentration 90 nM)
Method in brief: as §1

[7] = test system: PPARg:RXRa (NR concentration 180 nM, RXRa partner concentration 90 nM)
Method in brief: as §1

[8] = test system: PPARg:RXRa 270nM:90nM, anti-RXR (NR concentration 270 nM, RXRa partner concentration 90 nM)
Method in brief: as §1

[9] = test system: PPARg:RXRa 30nM:10nM, anti-RXR (NR concentration 30 nM, RXRa partner concentration 10 nM)
Method in brief: as §1

[10] = test system: PPARg:RXRa 90nM:30nM, anti-RXR (NR concentration 90 nM, RXRa partner concentration 30 nM)
Method in brief: as §1

Sequence	PBM binding z-score [1]	PBM binding z-score [2]	PBM binding z-score [3]	PBM binding z-score [4]	PBM binding z-score [5]	PBM binding z-score [6]	PBM binding z-score [7]	PBM binding z-score [8]	PBM binding z-score [9]	PBM binding z-score [10]
CGAACTAGGTCGAAGGACAGTGAAAGGCGACGTA	-0.0707	-0.21	-0.395	-0.3	-1.11	2.52	5.13	5.69	2.98	5.61
CGAACTAGGTCAAAGGACAGTGCAAGGCGACGTA	4.07	2.5	0.126	1.63	-0.463	5.41	10.3	8.27	8.02	9.07
CGTCCAAGGGCAGCAGGTCAGTGAAAGCGACGTG	0.137	-0.0372	-0.847	-0.105	-1.37	0.938	0.305	0.501	-0.617	-0.019
CTCGAAAGGTCGGTTGAGGTGAGTAAACGGATAA	2.7	1.73	-0.0936	1.39	-0.228	2.84	0.202	1.25	0.048	0.00835
CGAACTAGGTCAAAGGACAGTTAAAGGCGACGTA	4.01	2.69	0.333	1.95	-0.158	5.58	10.5	8.8	7.97	9.57
TAGCCTAGGTCATAGGGCCAGTATAGTACGCATC	4.13	3.13	0.208	2.09	-0.248	3.7	3.32	3.46	1.43	2.75
ACTAACAGGCCAAGGGTCACTCAAGATTAGTCCG	2.89	3.27	0.663	3.06	0.292	4.35	6.9	6.64	4.86	6.91
CAAACTAGGTCAAAGGTCAAAGTAGAGCCAACCA	8.58	7.15	5.51	7.55	2.88	7.99	13.8	11.5	13	13.8
ATCTCTAGGTAAAGTTCAGCGAAAGATCGATAGA	1.69	2.33	1.67	1.65	0.72	2.81	3.77	4.78	2.56	4.27
ATATGTAGCTTAGGGTCATTCAGAAAGTAGGGAA	4.3	4.47	1.67	4.49	1.7	4.7	2.42	3.28	1.35	2.4
TTACCAAGGTGACCTGAGGTCGTTGATCCAACTC	3.01	5.21	3.22	3.72	-0.159	3.47	1.7	2.13	0.705	1.34
CGTCAAAGTTCTAGGTAACGTAACAGAAAGCAGC	-0.164	-0.199	0.179	0.0595	-0.169	0.259	0.641	0.228	-0.178	0.017
ATATGTAGCTTAAGGGTCATTCAGGTTGGTTCGC	3.83	3.86	1.83	3.79	0.863	4.2	3.93	5.35	3.44	5.39
CGTCCAAGGTCAATGCAAGGTCAGTGAAAGCATT	7.23	5.69	4.1	5.16	1.06	5.79	4.73	5.14	2.05	3.82
CGAACTCGGTCAAAGGACAGTGAAAGGCGACGTA	0.719	0.857	-0.21	-0.0802	-0.824	2.68	5.06	5.39	3.97	5.3
TCTAGTTGGTCATGGAGGTCACACACGACGGGTA	3.61	3.7	3.33	3.3	1.23	3.9	3.39	3.95	3.27	3.52
CGAAATAGGTCACCAGGACAGTGAAGAGGTTGGA	5.67	4.08	0.461	3.13	0.187	5.9	8.44	7.47	4.7	6.97
CGAACGAGGTCAGAACAGGACAGTGAAGGATGAT	5.64	4.06	0.279	2.95	0.317	4.97	4.86	4.15	1.32	3.02
ATCGAAAAGTCGAAGGTGAGTATACCCACCCGAA	0.0437	-0.18	-0.293	-0.264	-0.243	0.35	0.704	0.332	0.126	0.251
GATACAGGGTCAGCTTGAGGCCAGAGTATGGAAA	4.2	2.37	-0.58	2.03	-0.747	3.98	2.71	2.81	0.493	1.56
GCTGCTAGGTCAGGTTGGTCAACTAACGGGTACG	1.14	0.685	-0.134	0.695	-0.424	1.46	0.577	0.833	-0.708	0.0771
CGAACTAGGTCACCTGGACAGTGAAGAGGTTGGA	3.92	2.38	0.0453	1.79	-0.443	5	8.13	6.5	4.2	5.86
ACTAGTGGGTCAGCTGAGGTCACACACAATTCGG	4.98	5.49	2.88	4.54	0.173	4.9	6.38	5.68	3.12	4.86
GGAACGGGGGCAAGTTGATAGCAGAGTTTGATGG	3.27	2.87	0.913	4.45	7.1	4.02	3.2	4.52	2.09	3.58
CGAACTAGGTCAAAGGACGGTGAAAGGCGACGTA	4.04	2.51	-0.304	1.41	-0.584	5.34	9.5	8	7.43	8.82
